# From PubChem BioAssay (Tox21)
# Results filed as inconclusive are left out. A call without a number means that no potency is given here. A number with no mark means an inactive call. Calls of active or inactive are those of the source. Unless noted, calls come from the whole dose curve; as a rule, active = well fitted curve in the direction sought with a large enough effect in the repeat runs; inconclusive = weak or mixed curves; inactive = no such curve, though single readings can be large; an effect the other way counts as inactive or inconclusive.
# How the values were obtained:
# [1] = target: Retinoic acid receptor RXR-alpha (Homo sapiens) (UniProt P19793); test: qHTS assay to identify small molecule agonists of the RXR signaling pathway (AID 1159527; calls by dose curve; note: nearly all actives have a fitted effect of over 35% in size; note: potency is the fitted concentration of half-maximal effect)
# How it was run: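 Reporter activation is measured as beta-lactamase activity via FRET substrate cleavage (emission 460/530 nm) in HEK 293T cells expressing an RXR-alpha-driven bla construct, following 16 hr compound exposure at 37 C.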
# [2] = qHTS assay to identify small molecule agonists of the RXR signaling pathway - cell viability counter screen (AID 1159529); note: nearly all actives have a fitted effect of over 50% in size
# How it was run: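 Tox21 10K compounds were tested for cytotoxicity against GeneBLAzer RXR-alpha HEK 293T cells grown in 2% charcoal-stripped FBS. Exposure lasted 16 hr at 37 C, 5% CO2; viability read by CellTiter-Glo luminescence.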
# [3] = qHTS assay to identify small molecule antagonists of the retinoic acid receptor (RAR) signaling pathway (AID 1159552; note: nearly all actives have a fitted effect of over 50% in size)
# How it was run: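 Overnight-plated C3RL4 reporter cells get compound, then retinol to 1 uM final; plates sit 6 hr at 37 C, 5% CO2. A luciferase reagent is added and light output recorded after 30 min at room temperature.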
# [4] = qHTS assay to identify small molecule antagonists of the estrogen related receptor (ERR) signaling pathway from Tox21 library - cell viability counter screen (AID 1224834); note: nearly all actives have a fitted effect of over 30% in size
# How it was run: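 ERR reporter cells, 2,000 per well, rested 6 h, then exposed to compound in DMSO for 17.5 hours at 37 C. Viability read as fluorescence after 30 min with CellTiter-Fluor.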
# [5] = target: Luciferin 4-monooxygenase (Photinus pyralis) (UniProt P08659); test: qHTS assay to identify small molecule inhibitors of firefly luciferase (AID 1224835); note: nearly all actives have a fitted effect of over 25% in size; note: potency is the fitted concentration of half-maximal effect
# How it was run: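 Quantitative HTS format; KM concentrations of both substrates. Purified P. pyralis FLuc activity quantified from luminescence images.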
# [6] = qHTS assay to identify small molecule agonists of the constitutive androstane receptor (CAR) signaling pathway - cell viability counter screen (AID 1224836); note: nearly all actives have a fitted effect of over 45% in size
# How it was run: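 Fluorescence from CellTiter-Fluor indicates live cells after 23 h exposure. The human hepatoma line expresses hCAR and a CYP2B6-2.2kb reporter. Incubation medium contains 0.75 uM PK11195 (final).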
# [7] = qHTS assay to identify small molecule antagonists of the constitutive androstane receptor (CAR) signaling pathway - cell viability counter screen (AID 1224837); note: nearly all actives have a fitted effect of over 45% in size
# How it was run: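 HepG2 cells stably carrying hCAR and CYP2B6-2.2kb reporter, stimulated with 50 nM CITCO and compounds at 15 concentrations for 23 h at 37 C. Viability measured by CellTiter-Fluor fluorescence.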
# [8] = qHTS assay to identify small molecule agonists of the retinoic acid receptor (RAR) signaling pathway (AID 1159553); conditions: C3RL4 RARE luciferase reporter, agonist, 6 h; activation: at 73.3 µM (top of the series); note: potency is the fitted concentration of half-maximal effect
# How it was run: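 C3RL4 RARE-luciferase cells were seeded at 1,000/well and grown overnight at 37 C, then exposed to compounds for 6 hr at 37 C, 5% CO2. Luciferase reagent was added and luminescence was read after 30 min at room temperature.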
# [9] = target: Nuclear receptor subfamily 1 group I member 3 (Homo sapiens) (UniProt Q14994); test: qHTS assay to identify small molecule antagonists of the constitutive androstane receptor (CAR) signaling pathway (AID 1224838); note: nearly all actives have a fitted effect of over 40% in size
# How it was run: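 HepG2 cells stably carrying hCAR and a CYP2B6-2.2kb luciferase reporter, seeded 4 hrs before compound (15 concentrations). Stimulated with 50 nM CITCO for 24 hr at 37 C. ONE-Glo luminescence read after 30 min at room temperature.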
# [10] = qHTS assay to identify small molecule antagonists of the retinoid acid receptor (RAR) signaling pathway - cell viability counter screen (AID 1159551); note: nearly all actives have a fitted effect of over 35% in size
# How it was run: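 C3RL4 RARE-luciferase cells, 1,000/well, incubated overnight, then dosed with compound plus 1 uM retinol (final). After 6 hr at 37 C, viability read by CellTiter-Glo ATP luminescence following 30 min at room temperature.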
# Chain of Retinoic acid receptor RXR-alpha (Homo sapiens) (P19793 whole entry, looked up): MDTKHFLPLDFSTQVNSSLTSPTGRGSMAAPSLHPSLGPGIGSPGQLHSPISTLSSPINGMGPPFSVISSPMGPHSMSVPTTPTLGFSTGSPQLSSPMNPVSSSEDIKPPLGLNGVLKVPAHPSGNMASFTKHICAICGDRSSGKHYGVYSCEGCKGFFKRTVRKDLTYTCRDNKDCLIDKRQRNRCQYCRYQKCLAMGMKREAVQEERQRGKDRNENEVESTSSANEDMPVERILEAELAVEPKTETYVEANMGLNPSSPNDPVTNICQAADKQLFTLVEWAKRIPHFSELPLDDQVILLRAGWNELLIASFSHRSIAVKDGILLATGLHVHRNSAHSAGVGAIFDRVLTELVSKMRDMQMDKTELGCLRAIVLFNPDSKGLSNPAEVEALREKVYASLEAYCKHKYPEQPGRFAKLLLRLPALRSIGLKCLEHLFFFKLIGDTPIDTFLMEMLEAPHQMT
# Chain of Nuclear receptor subfamily 1 group I member 3 (Homo sapiens) (Q14994 whole entry, looked up): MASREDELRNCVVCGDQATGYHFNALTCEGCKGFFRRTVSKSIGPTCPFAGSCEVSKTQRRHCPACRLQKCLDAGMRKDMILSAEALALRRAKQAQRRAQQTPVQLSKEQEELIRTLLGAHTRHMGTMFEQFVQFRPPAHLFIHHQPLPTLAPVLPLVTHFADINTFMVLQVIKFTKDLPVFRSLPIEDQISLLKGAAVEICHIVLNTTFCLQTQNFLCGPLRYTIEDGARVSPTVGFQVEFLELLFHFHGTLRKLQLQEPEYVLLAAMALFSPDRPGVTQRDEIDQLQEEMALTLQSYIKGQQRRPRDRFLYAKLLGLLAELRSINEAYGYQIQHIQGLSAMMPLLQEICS
# Chain of Luciferin 4-monooxygenase (Photinus pyralis) (P08659 whole entry, looked up): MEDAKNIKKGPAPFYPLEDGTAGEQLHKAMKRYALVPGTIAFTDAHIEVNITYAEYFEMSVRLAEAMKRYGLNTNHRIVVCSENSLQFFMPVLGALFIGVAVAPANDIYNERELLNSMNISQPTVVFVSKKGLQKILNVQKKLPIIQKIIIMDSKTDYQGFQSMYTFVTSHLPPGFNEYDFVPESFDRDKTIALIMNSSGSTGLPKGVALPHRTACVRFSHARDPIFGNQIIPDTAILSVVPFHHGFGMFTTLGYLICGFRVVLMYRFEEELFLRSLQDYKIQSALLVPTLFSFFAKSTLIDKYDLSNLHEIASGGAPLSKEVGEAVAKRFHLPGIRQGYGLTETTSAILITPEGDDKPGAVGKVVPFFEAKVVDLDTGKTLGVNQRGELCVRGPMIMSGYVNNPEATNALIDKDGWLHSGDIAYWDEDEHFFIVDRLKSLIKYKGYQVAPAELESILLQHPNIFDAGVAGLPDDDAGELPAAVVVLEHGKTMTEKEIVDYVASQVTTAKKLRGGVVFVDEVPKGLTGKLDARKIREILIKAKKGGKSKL
smiles,measurement,setting,value
O=S(=O)(O)c1cc(O)ccc1O,Potency,[1],inactive
same,outcome,[2],inactive
same,Potency,[3],inactive
same,Potency,[4],inactive
same,Potency,[5],inactive
same,outcome,[6],inactive
same,Potency,[7],inactive
NCCc1ccn[nH]1,Potency,[1],inactive
same,outcome,[2],inactive
same,Potency,[8],inactive
same,Potency,[4],inactive
same,Potency,[5],inactive
same,Potency,[7],inactive
Cc1nc2ccccc2c(=O)o1,Potency,[1],inactive
same,outcome,[2],inactive
same,Potency,[3],inactive
same,Potency,[8],inactive
same,Potency,[4],inactive
same,Potency,[5],inactive
same,outcome,[6],inactive
same,Potency,[7],inactive
same,Potency,[9],inactive
COc1ccc(NS(=O)(=O)c2ccc(N)cc2)nn1,Potency,[1],inactive
same,outcome,[2],inactive
same,Potency,[3],inactive
same,Potency,[8],inactive
same,Potency,[4],inactive
same,Potency,[5],inactive
same,outcome,[6],inactive
same,Potency,[7],inactive
CC(C)COC(=O)/C=C/c1ccccc1,Potency,[1],inactive
same,outcome,[2],inactive
same,Potency,[3],inactive
same,Potency,[8],30.6 µM (active)
same,Potency,[4],inactive
same,Potency,[5],7.1 µM (active)
same,outcome,[6],inactive
same,Potency,[7],inactive
same,Potency,[9],inactive
Cn1c(=O)c2c(ncn2CC2OCCO2)n(C)c1=O,Potency,[1],inactive
same,outcome,[2],inactive
same,outcome,[10],inactive
same,Potency,[8],inactive
same,Potency,[4],inactive
same,Potency,[5],inactive
same,Potency,[7],inactive
same,Potency,[9],inactive
CCCCCCCCCOCC1CO1 (configuration not stated),Potency,[1],inactive
same,outcome,[2],inactive
same,Potency,[3],inactive
same,Potency,[8],inactive
same,Potency,[4],inactive
same,outcome,[6],inactive
same,Potency,[7],inactive
same,Potency,[9],inactive
COc1ccc(OC)c(NC(=O)CC(C)=O)c1,Potency,[1],inactive
same,outcome,[2],inactive
same,Potency,[3],inactive
same,Potency,[8],inactive
same,Potency,[4],inactive
same,Potency,[5],inactive
same,outcome,[6],inactive
same,Potency,[7],inactive
same,Potency,[9],inactive
O=CO,activation,[1],1.02% [at 6.98 µM]
same,"activity change, negative = cytotoxicity",[2],0.323% [at 6.97 µM]
same,"activity, negative = inhibition",[3],-7.08% [at 8.39 µM]
same,activation,[8],-3.33% [at 8.36 µM]
same,"viability change, negative = cytotoxic",[4],-0.634% [at 8.39 µM]
same,"viability change, negative = cytotoxic",[6],2.87% [at 8.39 µM]
same,"activity change, negative = cytotoxicity",[7],-0.437% [at 8.39 µM]
same,"activity, negative = inhibition",[9],-2.01% [at 8.39 µM]
NC(=O)NNC(N)=O,Potency,[1],inactive
same,outcome,[2],inactive
same,Potency,[3],inactive
same,Potency,[8],inactive
same,Potency,[4],inactive
same,Potency,[5],inactive
same,outcome,[6],inactive
same,Potency,[7],inactive
CC(=O)N1CCN(c2ccc(O)cc2)CC1,Potency,[1],inactive
same,outcome,[2],inactive
same,Potency,[3],inactive
same,Potency,[8],inactive
same,Potency,[4],inactive
same,Potency,[5],inactive
same,outcome,[6],inactive
same,Potency,[7],inactive
CN(C1CCCCC1)S(=O)(=O)c1ccccc1N,Potency,[1],inactive
same,outcome,[2],inactive
same,Potency,[3],inactive
same,Potency,[4],inactive
same,Potency,[5],inactive
same,outcome,[6],inactive
same,Potency,[7],inactive
same,Potency,[9],inactive
O=S(=O)(O)SSS(=O)(=O)O,Potency,[1],inactive
same,outcome,[2],inactive
same,Potency,[3],inactive
same,Potency,[8],inactive
same,Potency,[4],inactive
same,outcome,[6],inactive
same,Potency,[7],inactive
same,Potency,[9],inactive
CC(C)SCc1ccco1,Potency,[1],inactive
same,outcome,[2],inactive
same,Potency,[3],inactive
same,Potency,[8],inactive
same,Potency,[4],inactive
same,Potency,[5],inactive
same,outcome,[6],inactive
same,Potency,[7],inactive
NS(=O)(=O)c1ccc(Cl)c(S(N)(=O)=O)c1,Potency,[1],inactive
same,outcome,[2],inactive
same,Potency,[3],inactive
same,Potency,[8],inactive
same,Potency,[4],inactive
same,Potency,[5],inactive
same,Potency,[7],inactive
CCC1COC(=O)O1 (configuration not stated),Potency,[1],inactive
same,outcome,[2],inactive
same,Potency,[3],inactive
same,Potency,[4],inactive
same,Potency,[5],inactive
same,outcome,[6],inactive
same,Potency,[7],inactive
CCCCCCCCCCCCOC(C)=O,Potency,[1],inactive
same,outcome,[2],inactive
same,outcome,[10],inactive
same,Potency,[4],inactive
same,Potency,[5],inactive
same,outcome,[6],inactive
same,Potency,[7],inactive
CO[Si](CCCCl)(OC)OC,Potency,[1],inactive
same,outcome,[2],inactive
same,outcome,[10],inactive
same,Potency,[4],inactive
same,Potency,[5],inactive
same,outcome,[6],inactive
same,Potency,[7],inactive
same,Potency,[9],inactive
CCCCOC(=O)C(=O)OCCCC,Potency,[1],inactive
same,outcome,[2],inactive
same,outcome,[10],inactive
same,Potency,[8],inactive
same,Potency,[4],inactive
same,outcome,[6],inactive
same,Potency,[7],inactive
same,Potency,[9],inactive
CCN(CC)C(=O)C1CN2CCc3cc(OC)c(OC)cc3C2CC1OC(C)=O (configuration not stated),Potency,[1],inactive
same,outcome,[2],inactive
same,Potency,[3],inactive
same,Potency,[8],inactive
same,Potency,[4],inactive
same,Potency,[5],inactive
same,outcome,[6],inactive
same,Potency,[7],inactive
Nc1cc(S(=O)(=O)O)ccc1S(=O)(=O)O,Potency,[1],inactive
same,outcome,[2],inactive
same,outcome,[10],inactive
same,Potency,[4],inactive
same,Potency,[5],inactive
same,outcome,[6],inactive
same,Potency,[7],inactive
COC(/C=C(\C)CCC=C(C)C)OC,Potency,[1],inactive
same,outcome,[2],inactive
same,Potency,[3],inactive
same,Potency,[8],inactive
same,Potency,[4],inactive
same,Potency,[5],inactive
same,outcome,[6],inactive
same,Potency,[7],inactive
C=C[C@@H](C)CCC=C(C)C,Potency,[1],inactive
same,outcome,[2],inactive
same,outcome,[10],inactive
same,Potency,[4],inactive
same,Potency,[5],inactive
same,outcome,[6],inactive
same,Potency,[7],inactive
CCC(C)(CCC(C)C)C(=O)[O-].CCC(C)(CCC(C)C)C(=O)[O-].[Zn+2] (configuration not stated),Potency,[1],inactive
same,outcome,[2],inactive
same,Potency,[3],inactive
same,Potency,[4],inactive
same,Potency,[5],25.2 µM (active)
same,Potency,[7],inactive
OCCCCCCCl,Potency,[1],inactive
same,outcome,[2],inactive
same,Potency,[3],inactive
same,Potency,[8],inactive
same,Potency,[4],inactive
same,Potency,[5],inactive
same,outcome,[6],inactive
same,Potency,[7],inactive
CCCCCCCCCCC,Potency,[1],12.3 µM (active)
same,outcome,[2],inactive
same,Potency,[3],inactive
same,Potency,[4],inactive
same,Potency,[5],inactive
same,outcome,[6],inactive
same,Potency,[7],inactive
same,Potency,[9],inactive
CC(=O)OCCCc1ccccc1,Potency,[1],inactive
same,outcome,[2],inactive
same,Potency,[8],inactive
same,Potency,[4],inactive
same,Potency,[5],inactive
same,outcome,[6],inactive
same,Potency,[7],inactive
C[CH2][Ge]([Cl])([CH2]C)[CH2]C,Potency,[1],inactive
same,outcome,[2],inactive
same,outcome,[10],inactive
same,Potency,[4],inactive
same,Potency,[5],inactive
same,outcome,[6],inactive
same,Potency,[7],inactive
CC(C)=CC(C)(C)C,Potency,[1],inactive
same,outcome,[2],inactive
same,Potency,[3],inactive
same,Potency,[8],inactive
same,Potency,[4],inactive
same,Potency,[5],inactive
same,outcome,[6],inactive
same,Potency,[7],inactive
CCCCCC1CCCC(=O)O1 (configuration not stated),Potency,[1],inactive
same,outcome,[2],inactive
same,outcome,[10],inactive
same,Potency,[4],inactive
same,Potency,[5],inactive
same,Potency,[7],inactive
C=C[Si](C)(C)O[Si](C)(C)C=C,Potency,[1],inactive
same,outcome,[10],inactive
same,Potency,[3],inactive
same,Potency,[8],inactive
same,Potency,[4],inactive
same,Potency,[5],inactive
same,outcome,[6],inactive
same,Potency,[7],inactive
Nc1ccnc(=O)[nH]1,Potency,[1],inactive
same,outcome,[10],inactive
same,Potency,[3],inactive
same,Potency,[4],inactive
same,Potency,[5],inactive
same,outcome,[6],inactive
same,Potency,[7],inactive
CN[C@@H]1[C@@H](O)[C@@H](O[C@@H]2[C@H](O)[C@H](O[C@H]3OC(CN)=CC[C@H]3N)[C@@H](N)C[C@H]2N)OCC1(C)O (some centres not stated),Potency,[1],inactive
same,outcome,[10],inactive
same,Potency,[3],inactive
same,Potency,[4],inactive
same,Potency,[5],inactive
CC(=O)OCC(=O)[C@@]1(O)[C@H](OC(C)=O)C[C@H]2[C@@H]3CCC4=CC(=O)C=C[C@]4(C)[C@@]3(F)[C@@H](O)C[C@@]21C,Potency,[1],inactive
same,outcome,[10],inactive
same,Potency,[8],inactive
same,Potency,[4],inactive
same,Potency,[5],inactive
same,outcome,[6],inactive
same,Potency,[7],inactive
same,Potency,[9],inactive
